VDR inhibitor: vitamin D3 receptor (human) inhibition. Potency, µM, for inactives: max response, negative = inhibition, usual class: inhibitors. 0.93% of 400,000 active. P11473. VDR-SRC2-3 peptide fluorescence polarization, 2 h. AID 504847; further: potency means the concentration at half of the fitted maximal effect
Target sequence (P11473 whole entry, looked up): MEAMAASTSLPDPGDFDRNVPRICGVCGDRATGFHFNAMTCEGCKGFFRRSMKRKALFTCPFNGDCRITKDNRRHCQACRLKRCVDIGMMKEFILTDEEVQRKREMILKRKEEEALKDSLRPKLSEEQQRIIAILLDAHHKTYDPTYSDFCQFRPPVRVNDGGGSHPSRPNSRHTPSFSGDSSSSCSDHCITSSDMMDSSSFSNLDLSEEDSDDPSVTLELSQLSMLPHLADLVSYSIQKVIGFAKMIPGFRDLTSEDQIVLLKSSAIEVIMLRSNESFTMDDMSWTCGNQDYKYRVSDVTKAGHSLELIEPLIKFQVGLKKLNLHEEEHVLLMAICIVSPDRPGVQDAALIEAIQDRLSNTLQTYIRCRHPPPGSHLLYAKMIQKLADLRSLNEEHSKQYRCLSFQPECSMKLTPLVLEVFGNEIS
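Inhibition of the VDR/SRC2-3 peptide interaction is quantified by fluorescence polarization. Compounds (23 nl, pintool) incubate with the reagents for 2 hours at ambient room temperature.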
FBPA coupling cs: counter-screen for Giardia aldolase inhibitors: coupling enzyme system; coupling enzyme system counterscreen, AmpLite Red fluorescence; activity change, negative = inhibition, % at 58.2 µM, hits read low; 0.67% of 290,000 active; AID 2472; in the data active means activity change below about -30%
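Coupling enzymes only (glyceraldehyde-3-phosphate) + compound, at 57.5 uM final, 10 min RT; add substrate/coupling/AmpLite Red mix, 20 min RT; fluorescence ex 525/em 598 nm. Actives flag coupling-system interference.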
PLK1 PBD block: blocks phosphopeptide binding to human PLK1 polo-box domain; P53350; Potency, µM, for inactives: max response, negative = inhibition, hits mostly inhibitors; Plk1 PBD binding of FITC phosphopeptide, fluorescence polarization; 2.8% of 360,000 active; further: potency means the concentration at half of the fitted maximal effect; series mostly up to about 57 µM; nearly all actives have a fitted effect of over 65% in size
GALK inhibitor: blocks human galactokinase activity | Potency, µM (series often up to 57.5 µM), for the others: at the top dose activity change, negative = inhibition, usual class: inhibitors | P51570 | 0.007% of 270,000 active | Purified GALK, Kinase-Glo residual ATP luminescence; further: potency means the concentration at half of the fitted maximal effect
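5 nM enzyme, 35 uM ATP, 100 uM galactose, 20 mM HEPES pH8.0, 5 mM MgCl2; 1 h RT; residual ATP by Kinase-Glo Plus luminescence, qHTS format.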
USP1 inh: blocks the human USP1/UAF1 deubiquitinase complex. 0.23% of 390,000 active. O94782. Potency, µM (titrated, usually from 57.1 µM), inactives show at the top dose activity change, negative = inhibition, hits mostly inhibitors. recombinant USP1/UAF1, Ub-Rhodamine cleavage fluorescence. AID 743255; further: potency means the concentration at half of the fitted maximal effect; nearly all actives have a fitted effect of over 60% in size
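1 nM enzyme complex + cpd, 15 min RT; start with Ub-Rho 150nM final; kinetic fluorescence ex 480/em 540, 6 reads q60 s. Buffer 50mM HEPES pH 7.8, 0.5mM EDTA, 0.1 mg/ml BSA, 1mM TCEP, 0.01% Tween-20.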
USP2a block: blocks human ubiquitin-specific protease USP2a; O75604; 0.01% of 330,000 active; Potency, µM (highest dose often 38.3 µM), without a hit: top-dose activity change, negative = inhibition, actives largely listed as inhibitors; USP2 core, Ub-CHOP2 coupled fluorogenic reporter, 485/531;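 further: potency means the concentration at half of the fitted maximal effect; plate controls were DMSO wells for no effect and full inhibition by NEM control for full effect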
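Cell-free coupled assay: 10nM USP2 core preincubated 30min RT with compound in Tris-HCl pH 8.0/CaCl2/CHAPS buffer, then 25nM Ub-CHOP2 and 25nM reporter substrate; fluorescence (Ex 485/Em 531) read after 60min RT, normalized to NEM inhibition, concentration-response curves fitted.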
* marks the source's active call; other numbers are inactive results; ? = inconclusive; . = not tested or not shown. A selection: hits, their analogues and other compounds. The true share with any hit is near 3.2%. Unless noted, the call rests on the fitted dose curve; in most records, active means well fitted curve in the direction sought with a large enough effect; inconclusive means small, poorly fitted or top-dose-only effect, or another doubt; inactive means no such curve, though single readings can be large; an effect the other way counts as inactive or inconclusive. Unless noted, on the % scale 0 is the no-effect control and ±100 the full control effect.

SMILES	VDR inhibitor	FBPA coupling cs	PLK1 PBD block	GALK inhibitor	USP1 inh	USP2a block
Nc1nc(SCC(=O)Nc2ccccc2Oc2ccccc2)n[nH]1	10.2%	-0.8	-11.7%	3.2%	3.8%	2.8%
Cn1ccnc1SCC(=O)Nc1sccc1C#N	7.9%	3.8	-17.9%	-2.2%	-0.1%	1.9%
Oc1ccccc1C=NNC(=S)Nc1ccc(F)cc1	10.6%	.	-4.9%	.	-8.2%	.
CCOC(=O)c1ccc(-n2c(CCC(=O)O)ccc2-c2cccs2)cc1	?	14.8	18.9µM*	-1.3%	-8.8%	0.6%
COc1ccc2nc(N3CCC(O)CC3)c(C#N)cc2c1	-23.0%	-33.5*	-26.6%	0.5%	?	4.5%
Cc1nc2ccc(S(=O)(=O)N(C)CC(=O)Nc3cccc(C(F)(F)F)c3)cc2s1	-2.5%	.	.	.	-24.7%	.
Cc1ccc(CC(=O)OCC(=O)c2ccc[nH]2)cc1C	-13.0%	.	-5.0%	.	-2.1%	7.1%
COc1ccc(-c2cc(C(F)(F)F)n3nc(C)c(-c4ccccc4)c3n2)cc1OC	3.1%	.	.	.	-25.7%	.
O=C(/C=C/c1ccco1)Oc1ccc(C(=S)N2CCOCC2)cc1	?	-2.2	11.9µM*	-0.4%	?	9.3%
CCC(=O)N1N=C(c2cccs2)CC1c1ccc(C)cc1 (stereo unspecified)	-4.2%	0.0	26.7µM*	.	-5.3%	1.5%
COc1ccc(S(=O)(=O)NC2CC2)cc1C(=O)N1CCOCC1	?	-3.8	7.52µM*	-1.1%	-9.0%	0.6%
COc1ccccc1NC(=O)O/N=C(\N)c1ccccc1	?	-2.5	10.6µM*	-0.5%	?	0.0%
Clc1ccccc1CSc1cnnc2ccccc12	4.8%	.	-0.1%	.	-11.1%	.
Cc1ccc(-c2nc(S(=O)(=O)c3ccc(F)cc3)c(SCC(=O)NCC3CCCO3)o2)cc1 (stereo unspecified)	-20.4%	-0.6	18.9µM*	0.5%	-21.6%	-0.7%
Cc1ccc(S(=O)(=O)/N=C2/C=C(Sc3ncn[nH]3)C(=O)c3ccccc32)c(C)c1	.	-62.7*	.	0.7%	.	-1.0%
CCOC(=O)C(=N/O)/C(C)=N/NC(=O)C(=O)Nc1cc(Cl)ccc1Cl	-12.1%	0.8	-3.0%	-3.5%	-16.3%	-0.4%
COc1ccc(-n2cc(CNCCc3cscn3)c(-c3ccccc3Cl)n2)cc1	-5.5%	5.2	-10.9%	8.9%	-17.9%	-0.8%
Cc1coc(C)c1C(=O)CC1(O)C(=O)N(Cc2ccccc2)c2ccccc21 (stereo unspecified)	-23.0%	-17.2	26.7µM*	8.0%	-8.9%	.
O=C1CCCN1CCCNS(=O)(=O)c1cccc(F)c1	2.2%	-1.0	1.8%	15.4%	-16.2%	1.1%
Cc1ccccc1/C=C1\C(=O)Nc2ccc(F)cc21	-5.6%	2.2	-5.5%	0.3%	-20.7%	-7.7%
c1ccc2[nH]c(CCCc3nc4ccccc4[nH]3)nc2c1	-4.6%	-2.4	-8.0%	.	-19.6%	0.0%
COc1cc(OC)cc(C(=O)Nc2nnc(Cc3ccc(OC)c(OC)c3)s2)c1	9.5%	6.7	-7.9%	-0.2%	-19.3%	2.0%
Cc1ccc2c(c1)sc(C)[n+]2CCCS(=O)(=O)[O-]	28.2µM*	-1.3	-28.7%	-1.0%	-2.1%	0.2%
CN(C1CCCCC1)S(=O)(=O)c1ccc(C(=O)Nc2sc3c(c2C(N)=O)CC(C)(C)NC3(C)C)cc1	-1.5%	-2.8	33.6µM*	-3.0%	-28.5%	0.1%
Cc1ccc(S(=O)(=O)Cc2ccc(C(=O)O)o2)cc1	-15.2%	0.6	18.9µM*	1.1%	-3.3%	2.6%
SMILES	VDR inhibitor	FBPA coupling cs	PLK1 PBD block	GALK inhibitor	USP1 inh	USP2a block
O=C(Nc1ccccc1C(=O)N1CCCCC1)NC1CCCCC1	-19.2%	3.2	21.2µM*	5.1%	-4.9%	1.3%
CCOC(=O)N1CCN(C(=O)CSCc2ccccc2)CC1	?	-2.0	-9.3%	1.3%	-17.0%	3.5%
NC(=O)CSc1nnc(Cc2ccc3c(c2)OCO3)n1C1CCCCC1	-16.9%	2.1	26.7µM*	2.8%	-0.7%	-1.9%
Cc1cc(N2CCN(c3ccccc3)CC2)nc2ccccc12	22.4%	-2.1	2.4%	0.1%	?	-0.8%
COC(=O)[C@]1(C)CCC[C@]2(C)c3ccc(C(C)C)cc3C(=O)CC12 (stereo partly specified)	?	-1.8	.	.	.	.
COc1ccc(OC)c(-n2c(=O)c3ccccc3c3ccccc3c2=O)c1	-2.4%	-3.9	?	-0.1%	-22.3%	2.8%
Cc1cc(NS(=O)(=O)c2ccc(NC(=O)c3cc(-c4cccnc4)nc4ccc(Cl)cc34)cc2)no1	10.2%	3.7	?	-1.6%	-0.2%	0.6%
CC(Cc1c[nH]c2ccccc12)C(=O)O (stereo unspecified)	8.9%	1.3	-10.2%	14.3%	25.9%	2.5%
CCN(CC)CCSc1nc2ccccc2c(=S)n1-c1ccccc1	1.3%	0.4	23.8µM*	-0.2%	?	2.3%
COc1ccc(C2NS(=O)(=O)N=C2N)cc1 (stereo unspecified)	-12.8%	1.2	18.9µM*	0.5%	0.3%	-0.6%
CN(CC(=O)Nc1ccc(Cl)cc1)C(=O)c1cc(-c2cccs2)nn1-c1ccccc1	-3.6%	.	3.6%	.	-14.1%	0.7%
COc1ccc(-c2nc(CN3CCC(C(=O)NCC4CCCO4)CC3)c(C)o2)cc1OC (stereo unspecified)	-29.8%	-0.6	21.2µM*	-2.2%	-22.7%	5.6%
Cc1ccc(N(CC(=O)N2CCN(c3ccccc3)CC2)S(=O)(=O)c2c(C)noc2C)cc1	-5.0%	.	.	.	-20.6%	.
O=C(COC(=O)c1ccc(Cl)nc1)NCc1ccc(F)cc1	-17.9%	.	-13.0%	.	-21.6%	-1.0%
COc1ccc(NC(=O)C2CCN(C(=O)c3cccs3)CC2)c(OC)c1	?	3.2	7.52µM*	-3.8%	-6.9%	-0.9%

Screening results: PubChem, National Center for Advancing Translational Sciences (NCATS)
